Test in all cases: NCI-60 one-dose screen, 48 h (100 = growth as untreated, 0 = no growth, -100 = all killed)
Holding throughout (settings): 10 µM unless noted

Experiment [1] concerns DU-145 prostate.
The test system of experiment [2] is K-562 leukemia.
The subject of experiment [3] is MALME-3M melanoma.
For experiment [4], the system named is MDA-MB-231 breast.
The subject of experiment [5] is RXF 393 renal.
Experiment [6] relates to SF-268 CNS.
The subject of experiment [7] is SF-295 CNS.
Experiment [8] concerns SF-539 CNS.
The test system of experiment [9] is UACC-257 melanoma.
For experiment [10], the system named is M14 melanoma.
The subject of experiment [11] is HCT-15 colon.
For experiment [12], the system named is HT29 colon.
The subject of experiment [13] is SNB-75 CNS.
For experiment [14], the system named is SNB-19 CNS.
Experiment [15] concerns U251 CNS.
Experiment [16] has as its system PC-3 prostate.
Experiment [17] deals with SK-MEL-5 melanoma.
Experiment [18] has as its system UACC-62 melanoma.
The subject of experiment [19] is LOX IMVI melanoma.
Experiment [20] deals with SK-MEL-28 melanoma.

Each structure is given as a SMILES string. The panel holds about 83,000 compounds, 20% with a hit somewhere; the sample as a whole holds those more often.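 Each cell line was grown in a 96-well plate and treated with one concentration of compound for 48 hours. Values below 10 were considered active.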 Values without a mark were called inactive. Activity calls are given as the source filed them.

Take `COc1cccc(-c2nn(-c3ccccc3)cc2-c2ccnc(N3CCOCC3)c2)c1`: the growth in experiment [1] was 99.5%; in experiment [2] it was 73.6%; in experiment [3], 90.7%; in experiment [4] it was 85.1%; in [5], 97.8%; in [6] it was 88.8%. Also, the growth in experiment [7] was 82.8%; in experiment [8], 97.9%; in experiment [9] it was 111%; in experiment [10], 100%; in [11], 85.9%; in experiment [12], 86.7%. In addition, the growth is 97.2% in experiment [13]; 99.9% in experiment [14]; 96.2% in experiment [15]; 70.2% in experiment [16]; 80.4% in [17]; 71.8% in experiment [18]. Moreover, the growth was 89.7% in experiment [19] and 108% in experiment [20].
For `COc1ccc(NC2=C(Br)C(=O)C(C)=C(C)C2=O)cc1`, the growth in experiment [1] is 106%; in [2], -2.92% (active); in [3] it was 94.4%; in experiment [4] it was -55.4% (active); in [5], 102%; in [6], 98%. Also, the growth is 98.9% in experiment [7]; 90.6% in [8]; 72.8% in experiment [9]; 97% in [10]; 91.6% in experiment [11]; 117% in experiment [12]. The growth is 72% in experiment [13]; 85.2% in experiment [14]; 88.3% in experiment [15]; 73.1% in experiment [16]; 92.3% in experiment [17]; 84.4% in experiment [18]. The figures for the growth in [19] and in [20] were -35.6% (active) and 103%, respectively.
With `Cc1nc2ccccc2n1CC1C(=O)NC(=O)NC1=O`, the growth was 117% in experiment [1]; 94.8% in [2]; 106% in experiment [3]; 114% in experiment [4]; 123% in [5]; 106% in experiment [6]. The growth in [7] was 102%; in experiment [8] it was 100%; in [9], 101%; in experiment [10], 110%; in experiment [11], 106%; in experiment [12], 107%. Moreover, the growth was 94.1% in experiment [13]; 98.5% in [14]; 99.4% in [15]; 103% in experiment [16]; 100% in experiment [17]; 103% in experiment [18]. Further, the growth in experiment [19] is 100%; in [20], 108%.
Regarding `O=C(CCN1C(=O)/C(=C/c2ccc(O)cc2)SC1=S)Nc1ccccc1`, the growth in experiment [1] was 110%; in experiment [2], 81.8%; in [3], 95.4%; in experiment [4], 91.1%; in [5] it was 103%; in [6] it was 93.5%. The growth is 91% in experiment [7]; 97.8% in [8]; 104% in [9]; 97.4% in [10]; 90.8% in experiment [11]; 118% in experiment [12]. The growth was 89.3% in experiment [13]; 91.4% in experiment [14]; 92.7% in [15]; 90.5% in experiment [16]; 101% in experiment [17]; 81.6% in [18]. Also, the growth in experiment [19] was 97.6%; in [20], 97.3%.
In the case of `COc1ccc(S(=O)(=O)n2cc(C3OC(c4cc(OC)c(OC)c(OC)c4)=NN3C(C)=O)c3ccccc32)cc1OC` (stereo not given), the growth is 145% in [1]; 64.4% in experiment [2]; 104% in [3]; 82.6% in experiment [4]; 89.3% in experiment [5]; 108% in [6]. For the same compound, the growth in experiment [7] was 93%; in experiment [8] it was 89.1%; in [9], 87.9%; in experiment [10], 98.1%; in experiment [11], 81.8%; in experiment [12], 110%. The growth in experiment [13] is 86%; in experiment [14], 85.7%; in [15], 97.7%; in [16] it was 80.3%; in experiment [17], 76.4%; in [18], 72.8%. The growth was 78.4% in [19] and 110% in experiment [20].
`COc1ccc(-c2nn(C(=O)c3cc(OC)c(OC)c(OC)c3)c3cc(N)ccc23)cc1`: the growth is 10.1% in experiment [1]; 8.96% (active) in [2]; 68.2% in experiment [3]; 29.9% in experiment [4]; 14.6% in experiment [5]; 27.4% in [6]. In addition, the growth in experiment [7] is 7.45% (active); in [8], -24% (active); in experiment [9], 86.4%; in experiment [10] it was 24.4%; in experiment [11] it was 4.67% (active); in experiment [12], 0.136% (active). The growth in experiment [13] was 39.6%; in experiment [14], 34%; in experiment [15], 12.3%; in experiment [16] it was 25.8%; in experiment [17] it was -15.8% (active); in experiment [18], 42.5%. Besides, the growth was 26.3% in [19] and 45.1% in [20].
`C/C=C(\C)C(=O)N[C@H]1[C@@H](OC(C)=O)C[C@]2(C)C3CC[C@@]4(C)C(CC[C@@H]4C(C)N(C)C)C3CCC2[C@H]1O` (stereo not given in full): the growth in experiment [1] is 87.4%; in experiment [2] it was 50.2%; in experiment [3], 7.93% (active); in experiment [4] it was 78%; in experiment [5] it was 83.2%; in [6], 42.7%. For the same compound, the growth in experiment [7] was 78.2%; in experiment [8] it was 37%; in experiment [9], 3.29% (active); in experiment [10] it was -32.7% (active); in experiment [11], 2.88% (active); in experiment [12] it was 11.3%. Also, the growth was 60.3% in experiment [13]; 101% in experiment [14]; 68.7% in experiment [15]; 45% in experiment [16]; 5.99% (active) in experiment [17]; 13.6% in experiment [18]. In addition, the results for the growth in [19] and in experiment [20] were 16.8% and -35.8% (active), respectively.

The values are drawn from PubChem BioAssay (NCI).
